Among the data in PubChem BioAssay (Tox21) are Potency values, retold here.

SMILES strings stand for the structures. Inconclusive results are not listed. Entries that show only a call come without a potency. Activity calls are given as the source filed them. The call rests on the fitted dose curve; in most records, active means well fitted inhibition curve with a large enough effect in the repeat runs; inconclusive means weak or mixed curves; inactive means flat fitted curve, though single readings scatter. Starred links: 1 amine or outer side, 2 acyl side, 3 side chain; linkers in the order of their positions; H or OH if unused. Positions of bridges follow the written chain, without caps; N, C: chain ends. Non-standard residues stand in square brackets, D forms with d. Residues, ends and D or L forms follow the SMILES beside them. Chains are numbered I, II in the order given. Actinocin(9to1) = Cc1c2oc3c(C)ccc(C(=O)[*:1])c3nc-2c(C(=O)[*:2])c(N)c1=O; NMeV = CN[C@H](C(=O)O)C(C)C; Sar = CNCC(=O)O

The assay can be described thus: qHTS assay to identify small molecule HDAC inhibitors (AID 1259364). Further: top concentration of the series differs between compounds; nearly all actives have a fitted effect of over 45% in size. The settings on record: HCT-116 HDAC-Glo I/II luminescence, 2 h; series mostly up to 92.4 µM. An excerpt: U.S. Tox21 Program National Center for Advancing Translational Sciences [NCATS] NIH Chemical Genomics Center [NCGC] U.S. Environmental Protection Agency [EPA] National Institutes of Environmental Health Sciences [NIEHS] National Toxicology Program [NTP] U.S. Food and Drug Administration [FDA] Tox21 Assay Overview: Histone deacetylases (HDACs) are a group of epigenetic enzymes that regulate gene expression by histone deacetylation. HDACs are capable of introducing epigenetic modifications and such aberrations contribute to the onset and progression of several human diseases, thus making HDACs a popular therapeutic target. For identifying endogenous class I/II HDAC inhibitors a homogenous, luminogenic HDAC I/II cell based assay was used to measure the relative activity of class I and II HDACs from cells. Wild type HCT-116 cells were used to screen Tox21 libraries for identifying class I/II HDAC inhibitors.
Tox21 Assay Protocol Summary: HCT-116 cells were dispensed at 1,500 per well in 5uL of culture medium into white solid bottom 1536-well plates (Greiner Bio-One, Monroe, NC) using a Multidrop Combi (Thermo Scientific, Waltham, MA) dispenser. The assay plates were incubated at 37 C and 5% CO2 for an overnight, and then 23nL of compounds dissolved in DMSO and positive control were transferred using a Pintool station (Wako, San Diego, CA). The assay plates were incubated at 37C and 5% CO2 for 2hr. After compound treatment, 4uL of HDAC-Glo reagent (Promega Corporation, Madison, WI) was added to each well of the assay plates using Flying Reagent Dispenser (FRD, Aurora Discovery, San Diego, CA) and incubated the assay plates at room temperature for 30min. The luminescence signal was quantified using a ViewLux plate reader (Perkin Elmer, Shelton, CT).
Background: Quantitative high-throughput screening tests each substance at several concentrations.
Turning to `O=c1n(CC2CO2)c(=O)n(CC2CO2)c(=O)n1CC1CO1` (stereo not given), the Potency entry was “inactive”.

`CC(C)(C)c1ccccc1`: the Potency result was “inactive”.

In the case of `OCCOCCN1CCN(C(c2ccccc2)c2ccc(Cl)cc2)CC1` (stereo not given), the Potency entry was “inactive”.

Consider `CC1=C(C=O)C(C)(C)CC=C1`, for which the Potency entry is “inactive”.

`NCCO`: the Potency entry is “inactive”.

In the case of `C=CC(=O)OCCCCCCOC(=O)C=C`, the Potency result was “inactive”.

Regarding `CCc1cc(C(C)(C)C)c(O)c(C(C)(C)C)c1`, the Potency entry is “inactive”.

On to `CCCCCCCCCCCCCC[P+](CCCC)(CCCC)CCCC`, for which the Potency result is “inactive”.

Take `CN1C(=O)c2ccc([N+](=O)[O-])cc2C1=O`: the Potency result is “inactive”.

As for `C[N+]1([O-])CCOCC1`, the Potency result was “inactive”.

With `Nc1nc2ccccc2[nH]1`, the Potency entry is “inactive”.

Turning to `O=C1NCC2(CCN(CCc3ccccc3)CC2)O1`, the Potency entry is “inactive”.

For the compound `CCn1cc(C(=O)O)c(=O)c2cc(F)c(N3CCNC(C)C3)c(F)c21` (stereo not given), the Potency result was “inactive”.

Turning to `CC1COc2c(N3CCN(C)CC3)c(F)cc3c(=O)c(C(=O)O)cn1c23` (stereo not given), the Potency result is “inactive”.

For `CCCOC(=O)c1cc(O)c(O)c(O)c1`, the Potency entry is “inactive”.

For `Cc1c(O)cccc1C(=O)N[C@@H](CSc1ccccc1)[C@H](O)CN1C[C@H]2CCCC[C@H]2C[C@H]1C(=O)NC(C)(C)C`, the Potency result was “inactive”.

`CCCN[C@H]1CCc2nc(N)sc2C1`: the Potency entry is “inactive”.

Turning to `CCOc1ccc2c(c1)C(C)=CC(C)(C)N2`, the Potency entry is “inactive”.

In the case of `CCCCOCCOC(=O)c1ccccc1C(=O)OCCOCCCC`, the Potency result is “inactive”.

In the case of `CCCCN(CCO)CCCC`, the Potency result is “inactive”.

`CCN(CC)C(=O)Nc1ccc(OCC(O)CNC(C)(C)C)c(C(C)=O)c1` (stereo not given): the Potency entry was “inactive”.

Take `O=C1OC2(c3ccc(O)cc3Oc3cc(O)ccc32)c2ccccc21`: the Potency result is “inactive”.

For `CC[C@H]1CN2CCc3cc(OC)c(OC)cc3[C@@H]2C[C@@H]1C[C@H]1NCCc2cc(OC)c(OC)cc21`, the Potency entry was “inactive”.

In the case of `CC(C)(O)CCC(C)(C)O`, the Potency entry was “inactive”.

Consider `O=C(Cl)c1cccc(C(=O)Cl)c1`, for which the Potency result was “inactive”.

In the case of `CCCCCC(=O)O[C@]1(C(C)=O)CC[C@H]2[C@@H]3CCC4=CC(=O)CC[C@]4(C)[C@H]3CC[C@@]21C`, the Potency entry was “inactive”.

Regarding `NCCCCCC(=O)O`, the Potency entry is “inactive”.

`O=Cc1ccc(Cl)cc1`: the Potency entry was “inactive”.

Take `O=C(O)CP(=O)(O)O`: the Potency result was “inactive”.

For `CCCC(=O)c1ccccc1`, the Potency entry is “inactive”.

As for `CC(C)CCCCCCc1ccc(O)cc1`, the Potency entry is “inactive”.

For `CCC(CO)(CO)COCC(CC)(CO)CO`, the Potency entry is “inactive”.

With `CCN(CC)C(=S)SSC(=S)N(CC)CC`, the Potency entry was “inactive”.

Take `CC(N)=O`: the Potency result is “inactive”.

On to `Cc1c2oc3c(C)ccc(C(=O)N[C@@H]4C(=O)N[C@H](C(C)C)C(=O)N5CCC[C@H]5C(=O)N(C)CC(=O)N(C)[C@@H](C(C)C)C(=O)O[C@@H]4C)c3nc-2c(C(=O)N[C@@H]2C(=O)N[C@H](C(C)C)C(=O)N3CCC[C@H]3C(=O)N(C)CC(=O)N(C)[C@@H](C(C)C)C(=O)O[C@@H]2C)c(N)c1=O` (I: T[dV]P[Sar][NMeV] / II: T[dV]P[Sar][NMeV]; ester I:1-I:C, II:1-II:C; linker I:N-II:N via Actinocin(9to1)), for which the Potency entry was “inactive”.

In the case of `Cc1cccc2n[nH]nc12`, the Potency entry was “inactive”.

With `OCCN1CCNCC1`, the Potency result was “inactive”.

Take `CCc1ccc(C(c2ccc(CC)cc2)C(Cl)Cl)cc1`: the Potency result was “inactive”.

Consider `CC(=O)OCC1=C(C(=O)O)N2C(=O)[C@@H](NC(=O)Cc3cccs3)[C@H]2SC1`, for which the Potency result was “inactive”.

Regarding `CC(C)CCOCc1ccccc1`, the Potency result is “inactive”.
